Reference: PubChem BioAssay AID651819 (National Center for Advancing Translational Sciences (NCATS), 2012)
About 1,100 (0.31%) of roughly 360,000 compounds were called active. No stated cut-off is given here; in the data, active means activity change below about -30%; inactive means the rest. The list comes from a sample in which actives are over-represented; it also holds similar structures and randomly drawn compounds.

system: cytosolic chaperonin (CCT/TRiC complex); experiment: High-Throughput Screening for Modulators of Cytosolic Chaperonin Activity; settings: purified chaperonin ATPase assay, HTRF ADP detection, 30 min; active compounds read low
From the text: The eukaryotic chaperonin named TRiC (for TCP-1 ring complex), also called CCT (for chaperonin containing TCP1), is an essential and conserved chaperone required for the folding and activation of 10-15% of the proteins encoded by the human genome. […] Despite its central role in cellular folding, little is known about TRiC mechanism and mode of substrate binding. Currently, no specific TRiC inhibitors are available. Given the early promise of other chaperone-directed inhibitors as cancer therapeutics (e.g. HSP90 inhibitors), inhibitors of TRiC activity may also selectively target transformed cells and have potential use as therapeutics for cancer.
To this end, a miniaturized assay was developed to screen against the Molecular Libraries Small Molecule Repository (MLSMR).
NIH Chemical Genomics Center [NCGC]
NIH Molecular Libraries Probe Centers Network [MLPCN]
Assay Submitter (PI): Judith Frydman, Stanford University
1.5 uL/well TRiC enzyme suspended in buffer (30 mM TRIS pH7.4, 100 mM KCl, 5 mM MgCl2, 1 mM DTT) was added with BioRAPTR FRD dispenser at 40 nM or 20 nM (based on the enzymatic activity of used batches) final concentration to a white solid bottom medium binding 1536-well plate (Greiner Bio-One, Monroe, NC), and quickly spanned down. 23 nl/well of compound solutions in DMSO were added with a pintool transfer (Kalypsis, San Diego, CA) at a single 76 uM final concentration. Next, 1.5 µl/well ATP was dispensed with BioraptR at 10 uM final concentration after which the plates were incubated at 37 deg C for 30 min. HTRF(R) Transcreener(R) ADP (Cisbio US, Bedford, MA) detection reagents were prepared accordingly to the protocol and dispensed into the plate (1.5 uL/well each), incubated for 30 min at ambient temperature. Then, the plates were read using Envision reader with excitation at 330nm and emission at 615nm (Eu(3)-Cryptate donor signal) and 665nm (d2 acceptor signal). The ratio of […] was calculated for each well.
On the % scale 0 is the no-effect control and ±100 the full control effect.

Q: For `Cc1ccc(-n2ncc3c2CC(C)(C)CC3NC(=O)Cc2c(C)noc2C)cc1` (stereo unspecified), which activity change is on record?
A: Its activity change is 1.55% (inactive).

Q: With `COC(=O)[C@@]1(Cc2ccc(F)cc2)[C@H]2c3cc(C(=O)N(C)C)n(CCc4c[nH]c5ccc(OC)cc45)c3C[C@H]2CN1C(=O)c1ccccc1` as the compound, how does the activity change read?
A: The activity change was -0.685% (inactive).

Q: `O=C(NC(=O)c1cc(OCC(F)(F)F)ccc1OCC(F)(F)F)Nc1ccccc1` was tested. Which activity change did it give?
A: Its activity change is -0.0973% (inactive).

Q: Which activity change does the source give for `CC(=O)c1cc2c(cc1NC(=O)CN1CCCCCC1)OCO2` here?
A: The activity change was -1.13% (inactive).

Q: Which activity change does the source give for `O=C(NCCCN1CCCCC1)C1CC(=O)N(CCc2ccccc2)C1` (stereo unspecified) here?
A: The activity change was 0.88% (inactive).

Q: `CCOC(=O)c1c(CN2CCOCC2)n(-c2ccccc2)c2ccc(O)cc12` was tested. Which activity change did it give?
A: The activity change was -1.1% (inactive).

Q: `CCc1ccccc1NC(=O)Cc1cn(C)c2ccccc12` was tested. Which activity change did it give?
A: Its activity change is -2.82% (inactive).

Q: With `O=C(CSCc1c(F)cccc1Cl)NCC1CCCO1` (stereo unspecified) as the compound, how does the activity change read?
A: The activity change was -0.136% (inactive).

Q: With `O=C(NCCCN1CCOCC1)c1ccc2c(c1)N(Cc1cccc(F)c1)C(=O)c1ccccc1S2` as the compound, how does the activity change read?
A: The activity change was -77.1% (active).

Q: Which activity change does the source give for `Cc1ccc(-c2nn(-c3ccccc3)cc2/C=C/C(=O)Nc2cccc(S(N)(=O)=O)c2)cc1` here?
A: The activity change was 0.245% (inactive).

Q: `O=C(NCCC1CCCCN1S(=O)(=O)c1ccc(Cl)cc1)C(=O)NCc1ccco1` (stereo unspecified) was tested. Which activity change did it give?
A: The activity change was 2.22% (inactive).

Q: How did the activity change turn out when `O=C(CC(n1cncn1)C(Cl)(Cl)Cl)c1ccc([N+](=O)[O-])cc1` (stereo unspecified) was run?
A: Its activity change is -37.2% (active).

Q: Which activity change does the source give for `CC(C)NC(=O)CCCn1c(=S)[nH]c2cc3c(cc2c1=O)OCO3` here?
A: The activity change was -1.56% (inactive).

Q: Which activity change does the source give for `O=C(Nc1cccc(Cl)c1Cl)c1ccccc1NC(=O)C1CC=CCC1C(=O)O` (stereo unspecified) here?
A: Its activity change is 1.29% (inactive).

Q: Which activity change does the source give for `COc1ccc(C2N=C(N)N=C(N)N2c2ccccc2)cc1OC` (stereo unspecified) here?
A: The activity change was -35.3% (active).

Q: How did the activity change turn out when `CC(=O)c1c(C)n(-c2ccc(N(C)C)cc2)c2ccc(OCC(N)=O)cc12` was run?
A: Its activity change is 0.0827% (inactive).

Q: With `CC1=C(C(=O)OC(C)(C)C)C(c2ccc(Br)cc2)NC(=O)N1CCCC(=O)O` (stereo unspecified) as the compound, how does the activity change read?
A: The activity change was -0.201% (inactive).

Q: Which activity change does the source give for `CC1=C(C(=O)NC2CC(C)(C)Cc3c2cnn3-c2ccc(C)cc2)OCCO1` (stereo unspecified) here?
A: Its activity change is -89.1% (active).

Q: For `Cc1ccc2c(c1)N(C(=O)CCC(=O)NCc1cccnc1)CCO2`, which activity change is on record?
A: The activity change was -3.52% (inactive).

Q: With `CC(=O)Nc1ccc(NC(=O)C(NS(=O)(=O)c2ccc3c(c2)OCCO3)C(C)C)cc1` (stereo unspecified) as the compound, how does the activity change read?
A: The activity change was -1.81% (inactive).

Q: How did the activity change turn out when `CCN1C(=NCc2ccc(OC)cc2)N[C@@H](CCc2ccccc2)[C@H](C(=O)NCc2ccc(OC)cc2)[C@H]1C` was run?
A: The activity change was -0.204% (inactive).

Q: With `Cc1ccc(CN2CC(C(=O)NNC(=O)Cn3ccc(C(F)(F)F)n3)CC2=O)cc1` (stereo unspecified) as the compound, how does the activity change read?
A: The activity change was -2.29% (inactive).

Q: For `COc1ccccc1N1CCN(C(=O)CSc2ncnc3c2cnn3-c2ccc(C)c(C)c2)CC1`, which activity change is on record?
A: The activity change was -0.613% (inactive).

Q: How did the activity change turn out when `COc1ccc(N)c(C)c1` was run?
A: Its activity change is -0.166% (inactive).

Q: How did the activity change turn out when `CCOC(=O)c1ccccc1NC(=O)c1c(N)n(C)c(=O)[nH]c1=O` was run?
A: The activity change was 2.1% (inactive).

Q: With `CCN(CC)CCN1C(=O)C2C(C(=O)Nc3ccc(Br)cc3)C3C=CC2(O3)C1C(=O)NC1CCCCC1` (stereo unspecified) as the compound, how does the activity change read?
A: The activity change was -40.8% (active).

Q: Which activity change does the source give for `COc1ccc2c(c1)C(=O)CC(c1ccccc1)O2` (stereo unspecified) here?
A: Its activity change is 0.324% (inactive).

Q: `CC1(C(=O)Nc2cccc3cccnc23)CCN1C(=O)CCC1CCCC1` (stereo unspecified) was tested. Which activity change did it give?
A: The activity change was 1.06% (inactive).

Q: With `Nc1nc(NCC2CCCO2)nc(Nc2ccccc2F)c1[N+](=O)[O-]` (stereo unspecified) as the compound, how does the activity change read?
A: Its activity change is 0.16% (inactive).

Q: With `CCc1cc(CNC(=O)CC2C(=O)NCCN2CC2CCCCC2)on1` (stereo unspecified) as the compound, how does the activity change read?
A: The activity change was -0.174% (inactive).

Q: How did the activity change turn out when `COC(=O)c1ccc(-n2cnc3ccccc32)nc1` was run?
A: Its activity change is -67.7% (active).

Q: `O=C(NCCCNC(=O)NC1CCCCC1)NC1CCCCC1` was tested. Which activity change did it give?
A: The activity change was -1.85% (inactive).

Q: `Cc1onc(-c2c(F)cccc2Cl)c1C(=O)Nc1cccc(S(=O)(=O)N2CCCCC2)c1` was tested. Which activity change did it give?
A: Its activity change is -0.204% (inactive).

Q: With `COc1ccc(NC(=O)CC(NC(C)c2ccccc2)C(=O)O)cc1` (stereo unspecified) as the compound, how does the activity change read?
A: The activity change was -0.408% (inactive).

Q: Which activity change does the source give for `Cc1onc(-c2c(Cl)cccc2Cl)c1C(=O)c1c[nH]c(C(=O)NC2CC2)c1` here?
A: The activity change was 0.407% (inactive).

Q: With `Cc1c(CC(=O)NCC(=O)NCC(=O)O)c(=O)oc2cc3oc4c(c3cc12)CCCC4` as the compound, how does the activity change read?
A: Its activity change is -2.16% (inactive).

Q: For `COC(=O)CN(c1nc(C)c(Cl)c(OC)n1)S(=O)(=O)c1ccc(C)cc1`, which activity change is on record?
A: Its activity change is 2.28% (inactive).

Q: Which activity change does the source give for `O=C(CCC(=O)c1cccs1)NC1CCCCCC1` here?
A: The activity change was 0.811% (inactive).

Q: With `CCOC(=O)N/N=C1\CC(C)S(=O)(=O)c2ccc(Cl)cc21` (stereo unspecified) as the compound, how does the activity change read?
A: The activity change was -3.43% (inactive).

Q: How did the activity change turn out when `COc1cccc(C(NC(C)=O)c2nc(-c3cnc4ccccc4c3)cs2)c1` (stereo unspecified) was run?
A: Its activity change is 0.873% (inactive).

Q: Which activity change does the source give for `CCn1cc(C(=O)NCCO)c(=O)c2cc(F)c(N3CCN(C)CC3)cc21` here?
A: The activity change was -0.12% (inactive).

Q: `Cc1ccccc1NC(=O)c1cc(S(=O)(=O)N2CCOCC2)cs1` was tested. Which activity change did it give?
A: Its activity change is -3.83% (inactive).

Q: With `COc1ccc(CCNS(=O)(=O)c2ccc(F)cc2)cc1OC` as the compound, how does the activity change read?
A: The activity change was -67.3% (active).

Q: With `O=C(NCCCN1CCCCCC1)C1CC(=O)N(C2CCCC2)C1` (stereo unspecified) as the compound, how does the activity change read?
A: Its activity change is -44.9% (active).

Q: How did the activity change turn out when `CC1CCN(c2ccc(S(=O)(=O)Nc3cc(C(=O)O)cc(C(=O)O)c3)cc2[N+](=O)[O-])CC1` was run?
A: Its activity change is -0.243% (inactive).

Q: For `CC(=O)c1c(C)[nH]c(C(=O)COc2ccc3c(C)cc(=O)oc3c2)c1C`, which activity change is on record?
A: The activity change was -0.599% (inactive).
